From the supplement of paper PMC10338343
± gives the standard deviation.

The sequences below were run on MILI (PIWIL2) piRISC loaded with piRNA #1 (26 nt) (assay: pre-steady-state target cleavage rate (min^-1); guide: piRNA #1 5'p-UGAGGUAGUAGGUUGUAUAGUAUCCA; higher = faster piRNA-guided slicing of the target). Conditions: auxiliary factor: 500 nM mouse GTSF1.
Summary of the method: (§1)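 With or without 500 nM GTSF1 partner protein, 1 nM active affinity-purified piRISC carrying one synthetic guide was mixed with 0.1 nM transcribed, DNA-blocked target RNA library in HEPES–potassium acetate buffer at 33 °C for 0–8 or 0–960 min. Uncleaved targets were sequenced and normalised to depth and to weakly complementary targets, three trials were pooled, and k3 was capped at 0.0001 min^-1. The pre-steady-state cleavage rate came from a burst-and-steady-state fit.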

| Sequence | pre-steady-state target cleavage rate |
| --- | --- |
| GGAGAGGAAACUAUACAACGUACUACCUCA | 0.0138 ± 0.0051 |
| GGAGAGGAAAGUAUACAACCUACUACCUCA | 0.0417 ± 0.0061 |
| GGAGACGAAACUAUUCAACCUACUACCUCA | 0.198 ± 0.021 |
| GGAGUGCAUACUAUACAACGUACUACCUCA | 0.0301 ± 0.0044 |
| GGAGACGAUUCUAUACAAGCUACUACCUCA | 0.239 ± 0.01 |
| GGAGACGAUAGCUAUACAACCUACUACCUCA | 0.0779 ± 0.0075 |
| GGAGAGGAUAGUUUACAACCUACUACCUCA | 0.0583 ± 0.0089 |
| GGAGAGCAUACUAUACAACCUACUACCUCA | 0.188 ± 0.015 |
| GGAGUGGAUACUAUACAACUACUACCUCA | 0.0608 ± 0.0047 |
| GGAGACCAUACUAUAUAACCUACUACCUCA | 0.155 ± 0.016 |
| GGAGAGGUUACUAUACAACCUUCUACCUCA | 0.00963 ± 0.0021 |
| GGAGUGGAUGACUAUACAACCUACUACCUCA | 0.0838 ± 0.019 |
| GGAGAGGUAUACUAUACAACCUACUACCUCA | 0.111 ± 0.0086 |
| GGAGACCUAUGCAUACAACCUACUACCUCA | 0.0358 ± 0.0081 |
| GGAGACGAUACUAUAACAACCUACUACCUCA | 0.142 ± 0.012 |
| GGAGACGAUACUCUACAACCUACUACCUCA | 0.176 ± 0.012 |
| GGAGAGGAUCACUAUACAACCUACUACCUCA | 0.086 ± 0.019 |
| GGAGACCAUAUUAUACAACCUACUACCUCA | 0.188 ± 0.015 |
| GGAGUGGAUCUAUACAACCUACUACCUCA | 0.155 ± 0.011 |
| GGAGACCUUACUAUACAACCUACUACCUUA | 0.174 ± 0.019 |

| Sequence | pre-steady-state target cleavage rate |
| --- | --- |
| GGAGACGAUAAUAUACAACCUACUACCUCA | 0.172 ± 0.011 |
| GGAGUGCAUACUAUACAACCUACUACCUCA | 0.18 ± 0.0089 |
| GGAGACGAUACUAUACAACCUACUACCUUA | 0.228 ± 0.027 |
| GGAGAGGAUACUAUACAACCUACAAGCUCA | 0.00476 ± 0.0031 |
| GGAGACGAUACUAUACAUCGUACUACCUCA | 0.0496 ± 0.0064 |
| GGAGAGGAUAGUAUACAACCUAGUACCUCA | 0.0263 ± 0.008 |
| GGAGUGGAUACUAUACAAGCUACUACGUCA | 0.0651 ± 0.013 |
| GGAGACCAAUCUAUACAACCUACUACCUCA | 0.117 ± 0.02 |
| GGAGACCAUACUAUACAACCUACAACGUCA | 0.0302 ± 0.012 |
| GGAGACCAUACUAGUACAACCUACUACCUCA | 0.089 ± 0.011 |
| GGAGAGGAUACUAUACAAGCUACUACCUGA | 0.111 ± 0.015 |
| GGAGACCUUACUAUACAAUCUACUACCUCA | 0.127 ± 0.01 |
| GGAGACCUAAACUAUACAACCUACUACCUCA | 0.148 ± 0.018 |
| GGAGACCUAUCUAUACAACCUAUUACCUCA | 0.0974 ± 0.01 |
| GGAGAGGAUACUAUACAACCUAGUACCUCA | 0.00636 ± 0.0033 |
| GGAGACCAUUCUAUACAACCUACUACGUCA | 0.0404 ± 0.0088 |
| GGAGAGGAUACUAGUACAACCUACUACCUCA | 0.079 ± 0.011 |
| GGAGUGGAUACUAAUACAACCUACUACCUCA | 0.135 ± 0.0082 |
| GGAGACCUAUGAUAUGUACCUACAUGGAGA [g8:g13:cont:t1A] | < 0.0001 |
| GGAGACCUAACUCUACAACCUACUACCUCA | 0.114 ± 0.031 |

What follows are sequences tested on EfPiwi piRISC loaded with piRNA #1 (26 nt) (assay: pre-steady-state target cleavage rate (min^-1); auxiliary factor: 500 nM Ephydatia muelleri Gtsf1; guide: piRNA #1 5'p-UGAGGUAGUAGGUUGUAUAGUAUCCA; MIWI and MILI are mouse PIWI proteins and EfPiwi is from a freshwater sponge; tags in brackets are library labels; higher = faster piRNA-guided slicing of the target). Conditions: not given.
Summary of the method: as §1

| Sequence | pre-steady-state target cleavage rate |
| --- | --- |
| GGAGAGGAAACUAUACAACGUACUACCUCA | 0.00339 ± 0.0016 |
| GGAGAGGAAAGUAUACAACCUACUACCUCA | 0.00774 ± 0.0044 |
| GGAGACGAAACUAUUCAACCUACUACCUCA | 0.00439 ± 0.0036 |
| GGAGUGCAUACUAUACAACGUACUACCUCA | 0.00739 ± 0.0027 |
| GGAGACGAUUCUAUACAAGCUACUACCUCA | 0.00369 ± 0.003 |
| GGAGACGAUAGCUAUACAACCUACUACCUCA | 0.0112 ± 0.0049 |
| GGAGAGGAUAGUUUACAACCUACUACCUCA | 0.0061 ± 0.0039 |
| GGAGAGCAUACUAUACAACCUACUACCUCA | 0.0285 ± 0.012 |
| GGAGUGGAUACUAUACAACUACUACCUCA | 0.00835 ± 0.0039 |
| GGAGACCAUACUAUAUAACCUACUACCUCA | 0.00757 ± 0.0042 |
| GGAGAGGUUACUAUACAACCUUCUACCUCA | 0.00505 ± 0.0025 |
| GGAGUGGAUGACUAUACAACCUACUACCUCA | 0.00475 ± 0.0037 |
| GGAGAGGUAUACUAUACAACCUACUACCUCA | 0.0588 ± 0.023 |
| GGAGACCUAUGCAUACAACCUACUACCUCA | 0.0042 ± 0.0037 |
| GGAGACGAUACUAUAACAACCUACUACCUCA | 0.00793 ± 0.0029 |
| GGAGACGAUACUCUACAACCUACUACCUCA | 0.00744 ± 0.0035 |
| GGAGAGGAUCACUAUACAACCUACUACCUCA | 0.00867 ± 0.0051 |
| GGAGACCAUAUUAUACAACCUACUACCUCA | 0.116 ± 0.036 |
| GGAGUGGAUCUAUACAACCUACUACCUCA | 0.0612 ± 0.029 |
| GGAGACCUUACUAUACAACCUACUACCUUA | 0.0898 ± 0.034 |

| Sequence | pre-steady-state target cleavage rate |
| --- | --- |
| GGAGACGAUAAUAUACAACCUACUACCUCA | 0.072 ± 0.025 |
| GGAGUGCAUACUAUACAACCUACUACCUCA | 0.0787 ± 0.029 |
| GGAGACGAUACUAUACAACCUACUACCUUA | 0.224 ± 0.068 |
| GGAGAGGAUACUAUACAACCUACAAGCUCA | 0.00284 ± 0.0023 |
| GGAGACGAUACUAUACAUCGUACUACCUCA | 0.00254 ± 0.0012 |
| GGAGAGGAUAGUAUACAACCUAGUACCUCA | 0.00231 ± 0.002 |
| GGAGUGGAUACUAUACAAGCUACUACGUCA | 0.00405 ± 0.0015 |
| GGAGACCAAUCUAUACAACCUACUACCUCA | 0.0121 ± 0.0056 |
| GGAGACCAUACUAUACAACCUACAACGUCA | 0.00373 ± 0.0033 |
| GGAGACCAUACUAGUACAACCUACUACCUCA | 0.00796 ± 0.0044 |
| GGAGAGGAUACUAUACAAGCUACUACCUGA | 0.00442 ± 0.0019 |
| GGAGACCUUACUAUACAAUCUACUACCUCA | 0.00599 ± 0.0041 |
| GGAGACCUAAACUAUACAACCUACUACCUCA | 0.00974 ± 0.0047 |
| GGAGACCUAUCUAUACAACCUAUUACCUCA | 0.00466 ± 0.0039 |
| GGAGAGGAUACUAUACAACCUAGUACCUCA | 0.00393 ± 0.0016 |
| GGAGACCAUUCUAUACAACCUACUACGUCA | 0.0027 ± 0.0025 |
| GGAGAGGAUACUAGUACAACCUACUACCUCA | 0.0114 ± 0.0064 |
| GGAGUGGAUACUAAUACAACCUACUACCUCA | 0.08 ± 0.032 |
| GGAGACCUAUGAUAUGUACCUACAUGGAGA [g8:g13:cont:t1A] | < 0.0001 |
| GGAGACCUAACUCUACAACCUACUACCUCA | 0.0071 ± 0.0032 |
